High-throughput results as filed in PubChem.
Only some compounds are listed: those with a hit (about 3.3% of all), similar ones and a draw of the others.
MazEF act: activators of E. coli MazEF toxin-antitoxin RNase, primary screen, biochemical, fluorescence, uHTS; FAM/BHQ RNA-DNA oligo cleavage fluorescence, 5 h; activation, % at 20 µM; actives 0.32% (n = 350,000); AID 504720, 2011; in the data active = activation above about 50%
Target sequence (P0AE70 whole entry, looked up): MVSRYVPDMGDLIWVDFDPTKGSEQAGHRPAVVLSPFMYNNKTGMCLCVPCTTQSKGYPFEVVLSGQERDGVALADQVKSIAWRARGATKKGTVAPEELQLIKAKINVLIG
Anthrax LF inh2: Bacillus anthracis LF protease inhibitors, primary screen, biochemical, multiplex microsphere, MLPCN library; Lethal factor (Bacillus anthracis), P15917; multiplex microsphere protease cleavage assay; inhibition, % at 10 µM; actives 0.12% (n = 360,000); also: plate controls were buffer without enzyme for full effect and enzyme alone for no effect
BoNT-F LC inh: BoNT/F light chain protease inhibitors, primary screen, biochemical, flow cytometry, MLPCN library | Botulinum neurotoxin type F light chain protease (Clostridium botulinum) | Multiplex microsphere protease cleavage assay | inhibition, % at 10 µM | actives 0.22% (n = 360,000) | AID 588497, 2011; in the data active = inhibition above about 35%, passing the limit was not always enough; inconclusive = no clear call, values can overlap the other calls; also: plate controls were buffer without enzyme for full effect and enzyme alone for no effect
PriA SSB inh: inhibitors of Klebsiella pneumoniae PriA binding to SSB C-terminal tail, primary screen, biochemical, AlphaScreen; AID 1272365, 2023; AlphaScreen SSBct-PriA binding, biotinylated peptide; actives 0.6% (n = 430,000); PriA–SSB C-terminal tail interaction (Klebsiella pneumoniae); inhibition, % at 33 µM; in the data active = inhibition mostly above about 37%, no sharp cut-off; inactive = mostly below about 20%;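 also: plate controls were negative control peptide for no effect and reference peptide for full effect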
Autofluor counter: compound fluorescence in toxin protease inhibitor counterscreen | actives 3.1% (n = 360,000) | fluorescence intensity (test concentration not listed) | compound autofluorescence counterscreen, microsphere flow cytometry; active compounds read high; in the data active = fluorescence intensity above about 16000; inconclusive = no clear call, values can overlap the other calls
BoNT A protease: BoNT/A light chain protease inhibitors, primary screen, biochemical, flow cytometry, MLPCN library; actives 0.17% (n = 360,000); AID 588499, 2011; multiplex microsphere protease substrate cleavage; inhibition, % at 10 µM; also: plate controls were buffer without enzyme for full effect and enzyme alone for no effect
* hit, by the source's call; ? = inconclusive; · = no result shown; ! = a repeat was not active. Rule as the data show it, unless noted: active = inhibition above about 30%; inconclusive = no clear call, values can overlap the other calls; inactive = below that.

SMILES | MazEF act | Anthrax LF inh2 | BoNT-F LC inh | PriA SSB inh | Autofluor counter | BoNT A protease
O=S(=O)(Nc1cnoc1)c1ccc2c(c1)OCCO2 | · | · | · | 9 | · | ·
CCC(=O)Nc1ccc(Oc2ccc3c(c2)C(=O)N(c2ccc(O)cc2)C3=O)cc1 | 3 | 0 | 1 | -2 | 21982* | ?
CCOc1ccc(-c2cc(=O)n(CC(=O)N3CCN(C(=O)c4ccco4)CC3)cn2)cc1 | · | · | · | -9 | · | ·
O=C1NC2(CCCCC2)N=C1c1ccc(Br)cc1 | -5 | 0 | 12 | -27 | 4559 | 0
Cc1ccc(NC(=O)CSCC#N)cc1 | 4 | -8 | -12 | -15 | 18468* | ?
CCOc1ccc(NC(=O)Cc2ccccc2)c([N+](=O)[O-])c1 | 2 | -1 | -1 | 43* | 2563 | 0
Cc1cccc(N2CCN(C(=O)c3cn(C)c(=O)c4c3c3ccccc3n4C)CC2)c1C | -9 | -3 | 0 | 8 | 23203* | 0
COc1ccc(NC(=O)Cn2c(C)cc(C)c(-c3nc(-c4ccc(F)cc4)no3)c2=O)c(OC)c1 | · | · | · | -3 | · | ·
COC(=O)c1ccc(OCC(=O)c2ccc(O)cc2O)cc1 | -2 | -1 | -5 | -20 | 24431* | -3
O=C(CS[C@@H](Cc1ccc(Br)cc1)C(=O)O)Nc1ncc(Cc2ccccc2)s1 | · | · | · | -13 | · | ·
Cc1ccc(-c2csc3ncnc(SCC(=O)Nc4nnc(C)s4)c23)cc1 | 17 | -3 | 4 | 5 | 21425* | ?
O=C(Nc1ccccc1)N1CCSc2cc(Cl)ccc21 | -3 | -1 | -3 | -14 | 20918* | -2
O=C(c1csc(Nc2ccccc2)n1)N1CCN(c2ccccc2)CC1 | · | · | · | 21* | · | ·
COc1ccc(OC)c(-c2ccc(=O)n(CC(=O)Nc3ccccc3F)n2)c1 | · | · | · | -1 | · | ·
O=C(/C=C/c1cccs1)Nc1nc(-c2ccccn2)cs1 | · | · | · | 66* | · | ·
Cc1cc(C)c2nc(N(Cc3ccccn3)C(=O)c3ccc4ccccc4c3)sc2c1 | · | · | · | -14 | · | ·
CCc1ccc(NC(=O)NCc2ccc3c(c2)OCO3)cc1 | -4 | 0 | 12 | -20 | 4859 | 5
CCN(CC)CCN(Cc1cc2cc3c(cc2[nH]c1=O)OCCO3)C(=O)NC1CCCCC1 | 3 | 2 | -6 | 4 | 4951 | 0
O=C(CSc1nnc(-c2ccccc2Cl)o1)Nc1ccc2c(c1)OCCO2 | -8 | -4 | 0 | -2 | 19436* | 1
O=C(CN1CCN(c2ccccc2F)CC1)Nc1ccc(Br)cc1 | · | · | · | -10 | · | ·
CCCCCCCC(=O)NNC(=O)c1ccc([N+](=O)[O-])cc1 | 4 | -2 | -5 | -26 | 24645* | -4
COc1cc2c(cc1OC)C(COc1cccc(C(F)(F)F)c1)N(C(=O)c1cccc(OC)c1OC)CC2 (centres undefined) | · | · | · | 11 | · | ·
Clc1cccc(Cl)c1Cn1cc(Br)cn1 | -19 | -1 | 3 | · | 16279* | 1
CCCCn1cnc2c1c(=O)n(C)c(=O)n2C | -1 | -3 | -7 | -9 | 23846* | -3
Cc1ccc(NC(=O)CSc2nc3cc(-c4ccccc4)sc3c(=O)n2C)cc1C | · | · | · | -6 | · | ·
SMILES | MazEF act | Anthrax LF inh2 | BoNT-F LC inh | PriA SSB inh | Autofluor counter | BoNT A protease
COc1ccc(F)cc1S(=O)(=O)N1CCC(OC)CC1 | · | · | · | -6 | · | ·
Cc1ccc(C)c2sc(N(CCCn3ccnc3)C(=O)Cc3ccc(F)cc3)nc12 | · | · | · | 33* | · | ·
COC(=O)c1[nH]c2cccc(OC)c2c1NC(=O)CN1CCOCC1 | -6 | 2 | -4 | -14 | 2909 | -1
CCOc1ccc(-c2cc3c(=O)n(CC(=O)Nc4cc(OC)cc(OC)c4)ncn3n2)cc1 | · | · | · | 2 | · | ·
COc1ccc(S(=O)(=O)NCCCn2ncccc2=O)c(OC)c1 | · | · | · | -3 | · | ·
CC(=O)c1cccc(NC(=O)Nc2cnn(Cc3ccc(Cl)cc3Cl)c2)c1 | 8 | -2 | -4 | 3 | 22775* | -1
COc1ccc2c(c1)CCc1c(C(=O)NCc3ccco3)noc1-2 | -1 | -4 | -3 | -5 | 24173* | ?
N#Cc1nc(Cc2cccc3ccccc23)oc1NCc1ccc(F)cc1 | 0 | -4 | -5 | 45* | 2400 | 0
COc1cc(/C=N/N2CCN(c3ccccc3OC)CC2)ccc1O | -8 | -5 | 0 | · | 16130* | ?
NCCn1nc(-c2ccco2)ccc1=O | · | · | · | -16 | · | ·
COc1ccc(N2CCc3c(C)nc4c(OC)cccc4c32)cc1 | -1 | 0 | -1 | -3 | 4379 | 0
CCCN1CCCc2cc(CCNS(=O)(=O)CC)ccc21 | · | · | · | 46* | · | ·
CCCOc1ccc(C(=O)Nc2ncc(Cc3ccc(F)cc3)s2)cc1 | · | · | · | -1 | · | ·
COc1ccccc1NC(=O)CSc1nc2nc(C)cc(C)c2c(=O)[nH]1 | 51* | 4 | 4 | -5 | 2428 | 0
Clc1cc2c(c3ncccc13)OCN(Cc1ccccc1)C2 | · | · | · | 89* | · | ·
COc1ccc2[nH]c(=O)c(CN(C(=O)c3cccnc3)c3cc(C)ccc3C)cc2c1 | 1 | -22 | -82 | -13 | 18114* | -17
CCOC(=O)CNC(=O)CSc1nc2sc(C)c(C)c2c(=O)n1C | 0 | -2 | -5 | -7 | 23793* | -2
CC(C)Cc1nc2oc3c(NCCCN4CCOCC4)ncnc3c2c2c1CCC2 | 1 | -1 | -3 | 21 | 23301* | -1
O=[N+]([O-])c1ccccc1OCCCn1cnc2ccccc21 | -2 | 5 | 3 | 8 | 4114 | 0
COc1ccc(NC(=O)N2C[C@@H]3C[C@H](C2)c2cccc(=O)n2C3)cc1 | · | · | · | 2 | · | ·
COc1cc(OC)cc(C(=O)NC(C(=O)Nc2ccc3nc(C)sc3c2)C(C)C)c1 (centres undefined) | 10 | -10 | 0 | -13 | 7926 | 0
CCCNC(=O)N[C@@H](Cc1ccccc1)C(=O)OC | -7 | -4 | 0 | 5 | 22925* | ?
COc1ccc(C(=O)COC(=O)C2CC3CCCC(C2)C3=O)cc1Br (centres undefined) | 2 | 3 | 9 | -4 | ? | -2
Cc1oc(-c2ccc(Cl)cc2)nc1CN1CCC(C(=O)NCc2cccnc2)CC1 | 6 | -2 | -6 | -3 | 16967* | -2
CCOc1ccc(S(=O)(=O)NCc2ccsc2)cc1 | · | · | · | -5 | · | ·
Cc1c([N+](=O)[O-])cc(S(=O)(=O)NCCOc2cccc(C(F)(F)F)c2)cc1[N+](=O)[O-] | · | · | · | 39* | · | ·
